Among all 640,000 compounds or so, about 9,300 (1.5%) were called active. The entries come from a sample that favours actives as a whole. Unmarked numbers belong to inactive results. No stated cut-off is given here; in the data, active means inhibition above about 32%; inactive means the rest.

The nature of the assay: TEAD-YAP interaction inhibition, primary screen, TEAD-YAP interaction inhibitor project, luminescence, HEK-TIYL cells (AID 1259422).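 Further: 0% = median of test compound wells and 100% = reference inhibitor wells.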 The note with it: TEAD-Gal4/YAP UAS-luciferase luminescence, at 9.12 µM, stronger effect = higher value.
The inhibition is the change of the read-out against control, counted positive when it falls. With `COc1cccc2cc(-c3nc(-c4ccc(C)cc4C)cs3)c(=O)oc12`, the inhibition was 1.78%.

As to `Cc1cc(NCc2ccccc2)nc(N2CCN(Cc3ccc4c(c3)OCO4)CC2)n1`, the inhibition is 3.95%.

`COc1ccc(/C=N/N=C2/NC(=O)CS2)c(OC)c1`: the inhibition is -13.7%.

For `Cc1ccc(CNS(=O)(=O)c2ccc(F)c(C(=O)Nc3cccc(Cl)c3)c2)cc1`, the inhibition is -4.88%.

`c1ccc(Cn2cc(-c3cnn4c(NCCCN5CCOCC5)ccnc34)cn2)cc1`: the inhibition was -1.52%.

For `O=C(Cc1cccc2ccccc12)Nc1ccccc1-c1nc2ccccc2s1`, the inhibition was 4.57%.

On to `CC(NC(=O)C(C)(C)C)c1ccc(Br)cc1` (stereo unspecified), for which the inhibition is 8.71%.

In the case of `Clc1ccccc1-c1cnn2c(N3CCOCC3)ccnc12`, the inhibition was 16.7%.

For the molecule `CCOc1cccc2sc(N3CCOCC3)nc12`, the inhibition is -1.73%.

Consider `Cc1cc(C)cc(C(=O)NCC(=O)OCC(=O)NC(N)=O)c1`, for which the inhibition is 1.58%.

`Cc1[nH]c2ccccc2c1C(Nc1nccs1)c1ccccc1O` (stereo unspecified): the inhibition was 2.06%.

With `N#CC1=C(N)Oc2ccc3ncccc3c2C1c1ccccc1F` (stereo unspecified), the inhibition was 50.8% (active).

For the molecule `CCN(CC)C(=O)c1cc2cc3ccc(OC)cc3nc2o1`, the inhibition is 58% (active).

Consider `CSc1ccccc1NC(=O)Cn1nc(C)c([N+](=O)[O-])c1C`, for which the inhibition is -7.74%.

Consider `Cc1cc2oc(=O)cc(C)c2cc1NC(=O)COc1ccccc1`, for which the inhibition is 18.6%.

In the case of `Cn1c(/C(C#N)=C\c2ccc(-c3ccc(S(N)(=O)=O)cc3)o2)nc2ccccc21`, the inhibition was 36.2% (active).

For `COC(=O)c1ccc2c(c1)C(=O)/C(=C\c1ccccc1O)O2`, the inhibition is -31.1%.

In the case of `COCCNC(=O)c1ccc(Sc2ccc(OC)cc2)c([N+](=O)[O-])c1`, the inhibition is -17%.

On to `CN1CCN(c2ccc(-c3nc4ccc(C(=O)NCc5ccccc5)cc4s3)cc2)CC1`, for which the inhibition is 3.92%.

Take `Cc1cc(Nc2ccc(N3CCOCC3)cc2)nc(NCc2ccc3c(c2)OCO3)n1`: the inhibition was 38.4% (active).

For `CCN1C(=O)/C(=C\c2ccc(OC)cc2)SC1=S`, the inhibition was 6.61%.

`C=CCNc1ccc([N+](=O)[O-])cc1C#N`: the inhibition is 3.17%.

With `CC1=C(C#N)C(c2ccc(Cl)cc2Cl)C2=C(CC(c3ccccc3)CC2=O)N1` (stereo unspecified), the inhibition was 11.3%.

For the molecule `COc1ccc(C(=O)Nc2ccc3nc(N4CCCCC4)cc(C)c3c2)cc1OC`, the inhibition was -0.5%.

Turning to `CSC1=C(C#N)C(c2ccccc2[N+](=O)[O-])C2=C(CC(C)(C)CC2=O)N1` (stereo unspecified), the inhibition is 15.7%.

On to `CCCOc1ccc(/C(O)=C2/C(=O)C(=O)N(CCN3CCOCC3)C2c2ccc(F)cc2)cc1C` (stereo unspecified), for which the inhibition was -9.41%.

As to `CC(C)[C@@H](CO)Nc1ccc2ncc(-c3ccccc3F)n2n1`, the inhibition was 57.3% (active).

Turning to `N#Cc1ccc(-c2cccs2)nc1SCc1ccc(Br)cc1`, the inhibition was -20.2%.

With `C=CCc1ccc(OCCN2CC(C)OC(C)C2)c(OC)c1` (stereo unspecified), the inhibition was -7.73%.

On to `CC(=O)Oc1ccc2occ(C(=O)c3ccc(C)cc3)c2c1`, for which the inhibition was 41% (active).

Consider `COc1ccccc1N1CCN(S(=O)(=O)c2cc(C)ccc2OC)CC1`, for which the inhibition was -9.44%.

On to `COc1ccc(C(=O)O)cc1NC(=S)NC(=O)c1ccccc1`, for which the inhibition was -6.39%.

Take `COc1ccc(-c2cc(C(F)(F)F)n3nc(C(=O)NCc4ccccc4Cl)cc3n2)cc1`: the inhibition was -8.37%.

Take `Cc1ccsc1/C=N/NS(=O)(=O)c1ccc(Br)cc1`: the inhibition was -2.4%.

Turning to `COc1ccc(CNc2c(-c3ccccc3O)nc3cnccn23)cc1`, the inhibition is 67.4% (active).

Regarding `COc1ccc(S(=O)(=O)N2CCCc3ccccc32)cc1Cl`, the inhibition is 36.9% (active).

`COc1cc(C(=O)Nc2cccc(-c3cn4ccc(C)cc4n3)c2)cc(OC)c1OC`: the inhibition was -17.7%.

As for `COCCNC(=O)c1sc2nc(C)nc(N3CCCCC3)c2c1C`, the inhibition was 8.3%.

Turning to `Cc1nc(C)n(-c2ccc(Nc3cc(-n4ccnn4)ccn3)cc2)n1`, the inhibition is 1.02%.

`O=C(O)C1CCCCC1C(=O)N1CCN(c2nc(-c3ccccc3Cl)c3cc(Br)ccc3n2)CC1` (stereo unspecified): the inhibition is -2.46%.

For `CC(=O)NC(c1ccccc1)c1ccc2cccnc2c1O` (stereo unspecified), the inhibition is 82.8% (active).

Take `CC(C)n1c(Nc2ccc(N3CCOCC3)cc2)nc2c(NCCc3ccc(O)cc3)ncnc21`: the inhibition was 12.6%.

Regarding `N#Cc1ccc(C(=O)Nc2ccc(Cc3ccncc3)cc2)c(F)c1`, the inhibition was 55.3% (active).

For the molecule `Cc1c(Cl)cccc1NC(=O)NNC(=O)C(N)=O`, the inhibition was 17%.

In the case of `CCOc1cccc(/C=N/NC(=O)c2ccc(C)nc2)c1O`, the inhibition was 18.1%.

Consider `COc1ccc(S(=O)(=O)/N=C2/C=C(Nc3ccc(O)cc3)C(=O)c3ccccc32)cc1`, for which the inhibition was 99.3% (active).

For `CCC1CCCCN1C(=O)c1sc2ncnc(N3CCN(c4ccc(OC)cc4)CC3)c2c1C` (stereo unspecified), the inhibition is 7.77%.

Turning to `CN1/C(=C/C(=S)C(C)(C)C)Sc2ccccc21`, the inhibition was -12.6%.

On to `Cn1cc(-c2nc(Nc3ccc(-n4cnc(N5CCC(O)CC5)n4)cc3)ncc2Br)cn1`, for which the inhibition is 85.4% (active).

Consider `Cc1ccc(S(=O)(=O)N(C(=O)NC(=O)Nc2ccccc2Cl)c2ccc(Cl)cc2)cc1`, for which the inhibition was -3.29%.

As for `CC(=O)c1cccc(NC(=O)c2ncoc2-c2ccc(Cl)cc2)c1`, the inhibition is 2.52%.

`Cc1ccc2sc(-c3ccc(NC(=O)C(C)C)cc3)nc2c1`: the inhibition is -16.9%.

With `Cc1cccc(C(=O)Nc2ncc3c(n2)CC(C)(C)CC3=O)c1`, the inhibition is -0.47%.

On to `COc1cc(NC(=O)c2sc3nc(C)nc(N4CCN(C)CC4)c3c2C)cc(OC)c1`, for which the inhibition was 4.26%.

Consider `COC(=O)CCNc1ccc2c(c1)OCCO2`, for which the inhibition was 33.2% (active).

On to `Cn1nccc1C(=O)NC1CCCc2c1cnn2-c1ccc(F)cc1F` (stereo unspecified), for which the inhibition was 55.8% (active).

Regarding `COc1ccc(-c2c(Nc3cccc(C)c3)c(=O)c2=O)cc1`, the inhibition is 4.83%.

Take `CCN1/C(=C/c2ccc3cc(C)ccc3[n+]2CC)Sc2ccc(OC)cc21`: the inhibition is 83.3% (active).

`Cn1ncc2c(Nc3cccc4ccccc34)ncnc21`: the inhibition was -0.77%.

For `Cc1cccc2nc(CNC(=O)CCCn3nnnc3CN3CCC(C)CC3)cn12`, the inhibition is 3.48%.

Turning to `Cc1ccc(C)c(C(=O)Nc2ccc3c(c2)N(S(=O)(=O)c2ccc(F)cc2)CCC3)c1`, the inhibition is -2.68%.

As for `Clc1ccccc1Nc1nc(N2CCOCC2)c2ccccc2n1`, the inhibition was 0.09%.

On to `COc1ccc(Nc2nc(N3CCCC3)nc(N3CCCC3)n2)cc1`, for which the inhibition is 1.54%.

As to `CCOc1cc(-c2nc3sc4c(c3c(=O)[nH]2)CCCC4)cc(Br)c1OCc1ccccc1F`, the inhibition was -1.86%.

Consider `COc1ccc(/C=C(/NC(=O)c2ccco2)C(=O)Nc2cccc(O)c2)cc1`, for which the inhibition is 0.64%.

As for `CCn1cc(C(=O)Nc2ccc(N3CCOCC3)cc2)c(=O)c2ccc(C)nc21`, the inhibition is -7.7%.

In the case of `CCCOc1c(Cl)cc(/C=C/C(=O)O)cc1OC`, the inhibition was 4.32%.

As for `CC12CC3(C)CC(O)(C1)CC(C(=O)c1ccccc1)(C2)C3`, the inhibition was -1.77%.

Consider `COc1cccc(-c2ccccc2NC(=O)C2CCN(Cc3ccccn3)CC2)c1`, for which the inhibition is 10.6%.

On to `COc1cc2c(cc1OC)C1CN3CCc4cc(OC)c(OC)cc4C3CN1CC2` (stereo unspecified), for which the inhibition was 5.47%.

As for `O=C(N/N=C/c1ccc(O)cc1)c1ccc(N2Cc3ccccc3C2)cc1`, the inhibition was -17%.

For `FC(F)(F)c1ccc(Cn2cnc3c(NCc4nc5ccccc5[nH]4)nc(Cl)nc32)cc1`, the inhibition is -2.85%.

As for `CC1CCc2c(sc(NC(=O)c3cc4ccccc4oc3=O)c2C#N)C1` (stereo unspecified), the inhibition was 11.2%.

In the case of `CC1=CC2=NC(=O)/C(=C\c3cc(C)n(-c4cccc(C)c4C)c3C)C(=N)N2O1`, the inhibition was 9.28%.

In the case of `CC(C)(C)C(=O)Nc1ccc(-c2csc(N)n2)cc1`, the inhibition was -22.9%.

In the case of `COc1cccc(C(=O)Nc2nc(-c3ccc(C)c(C)c3)cs2)c1OC`, the inhibition was -6.84%.

As for `O=c1cc(-c2ccccc2)nc(NNc2ccccc2)[nH]1`, the inhibition is 2.03%.

As for `Ic1ccc2ncnc(NCCc3ccccc3)c2c1`, the inhibition was 32.8% (active).

With `C=CCOC(=O)c1sc(N2C(=O)C(=O)/C(=C(/O)c3ccccc3)C2c2ccc(C)cc2)nc1C` (stereo unspecified), the inhibition is 7.19%.

For the molecule `CC(NC(=O)CSCc1ccccc1Cl)c1ccccc1` (stereo unspecified), the inhibition was -4.44%.

With `CCN(CC)CCNC(=O)c1ccc2c(=O)n(CCN(CC)CC)c(=S)[nH]c2c1`, the inhibition is 18.8%.

As for `O=C(Nc1ccc(S(=O)(=O)Nc2nccs2)cc1)c1cc(Cl)cc(Cl)c1`, the inhibition is 1.26%.

With `Cc1cccc(NC(=O)/C=C/c2ccc(F)cc2)c1`, the inhibition was 34.1% (active).

In the case of `COC(=O)c1sc(NC(=O)C2CCCCC2)c(C#N)c1C`, the inhibition is 1.29%.

Turning to `O=c1oc2ccccc2cc1-c1nnc(Nc2cccc3ccccc23)s1`, the inhibition was -25.6%.

For the molecule `CCOc1ccc2cc(C#N)c(SCC(=O)NCc3ccc(OC)cc3)nc2c1`, the inhibition is 3.49%.

In the case of `COc1ccc(-c2cn3c4ccccc4n(CCN4CCOCC4)c3n2)cc1`, the inhibition was -4.68%.

On to `O=C(CCCn1c(=S)[nH]c2ccccc2c1=O)Nc1ccc(F)c(Cl)c1`, for which the inhibition is -21.7%.

As to `CCN1/C(=C/c2cc(C)[n+](N3CCN(C)CC3)c(C)c2)Sc2ccccc21`, the inhibition was 75.1% (active).

Turning to `COCCNC(=O)c1oc2ccc3c(c2c1C)C(=O)CC1(CCCC1)O3`, the inhibition is -23.1%.

Take `COc1ccccc1-n1nnc(C(=O)NC2CCCc3ccccc32)c1N` (stereo unspecified): the inhibition is 45.5% (active).

With `O=[N+]([O-])c1ccc(Cl)c(S(=O)(=O)n2nnc3ccccc32)c1`, the inhibition is -1.22%.

Consider `NC(=O)C(=O)N/N=C/c1cn(-c2ccccc2)nc1-c1cccs1`, for which the inhibition is -10.6%.

With `Cc1cc(C)cc(NC2=C(N3CCN(C)CC3)C(=O)c3ccccc3C2=O)c1`, the inhibition is 14.2%.

Turning to `CCn1c(=O)cc(SCC(=O)Nc2nc(C)cs2)c2ccccc21`, the inhibition was -2.9%.

Consider `CC(=O)Nc1ccc2nc3c(cc2c1)[nH]c1ccccc13`, for which the inhibition was 32.4% (active).
